Source: PubChem BioAssay
KB-V1 MDR tox: qHTS assay for MDR1-selective chemotherapeutics: Primary screen using the drug-selected MDR subline cells KB-V1; KB-V1 MDR cells viability, CellTiter-Glo, 72 h; Potency, µM (titrated, usually from 46.1 µM), actives largely listed as cytotoxic; 400,000 compounds, 3.4% hits; AID 1347076, 2019; also: % is scaled to controls: 0 for no effect and ±100 for the full control effect; nearly all actives have a fitted effect of over 60% in size
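Compound-treated KB-V1 multidrug-resistant cells, 72 h, 37 degrees C; viability by CellTiter-Glo. Fitted qHTS curves give the values.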
SW480 rereplic: A quantitative high throughput screen for small molecules that induce DNA re-replication in SW480 colon adenocarcinoma cells; 340,000 compounds, 1.8% hits; Potency, µM (titrated, usually from 46.1 µM), for the others: top-dose re-replication activation, most hits filed as activators; SW480 DNA re-replication, Hoechst DNA content imaging, 48 h; AID 624297, 2012; also: % of control where 0% means no effect; nearly all actives have a fitted effect of over 55% in size
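Per well, 250 cells were exposed to pinned compound for 48 hr. Nuclear DNA was visualised with Hoechst (40 min, 37 C) and total object intensity recorded by fluorescence scanning.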
MCF10A rerep: A quantitative high throughput screen for small molecules that induce DNA re-replication in MCF 10a normal breast cells | AID 624296, 2012 | MCF 10A DNA re-replication, Hoechst nuclear intensity, 48 h | Potency, µM (titrated, usually from 46.1 µM), without a hit: at the top dose activity, positive = re-replication, actives largely listed as activators | 350,000 compounds, 2.9% hits; also: % of control where 0% means no effect; nearly all actives have a fitted effect of over 50% in size
ELG1 DNA repair: qHTS screen for small molecules that inhibit ELG1-dependent DNA repair in human embryonic kidney (HEK293T) cells expressing luciferase-tagged ELG1 | 330,000 compounds, 2.3% hits | Potency, µM (series often up to 46.1 µM), for inactives: at the highest dose activity change, negative = inhibition, usual class: inhibitors | HEK293T ELG1-luciferase reporter, luminescence, 16 h; DNA damage induced by 5-fluorouridine | AID 504467, 2011; also: % is scaled to controls: 0 for no effect and ±100 for the full control effect; nearly all actives have a fitted effect of over 55% in size
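Luminescence from the luciferase reporter, measured 30 min after ONE-Glo reagent at room temperature, was the read-out. Beforehand, 2,000 cells per well were exposed for 16 hr at 37 °C to 5-fluorouridine together with compound or vehicle.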
KB-3-1 cytotox: qHTS assay for MDR1-selective chemotherapeutics: Primary screen using the parental adenocarcinoma cell KB-3-1 | KB-3-1 viability, CellTiter-Glo ATP luminescence, 72 h | Potency, µM (titrated, usually from 46.1 µM), most hits filed as cytotoxic | 400,000 compounds, 1.4% hits | AID 1347075, 2019; also: % is scaled to controls: 0 for no effect and ±100 for the full control effect; nearly all actives have a fitted effect of over 60% in size
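Using CellTiter-Glo luminescence, growth of non-resistant KB-3-1 adenocarcinoma cells is assessed 72 h after pin-tool compound addition at 37 °C. Normalized responses across the concentration series yield fitted curves.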
* marks the source's active call; other numbers are inactive results; i = inactive; ? = inconclusive; . = no result shown; [ ] = remark or other dose. Most compounds without a hit are left out; they make up all but 8.1% or so of the library. Calls follow the shape of the dose curve; as a rule, active = well fitted curve in the direction sought with a large enough effect; inconclusive = small, poorly fitted or top-dose-only effect, or another doubt; inactive = no such curve, though single readings can be large; an effect the other way counts as inactive or inconclusive. Potency is read from the fitted curve at half-maximal effect.

SMILES | KB-V1 MDR tox | SW480 rereplic | MCF10A rerep | ELG1 DNA repair | KB-3-1 cytotox
O=C(Nc1ccc(Cl)cc1)c1ccc(-n2cccn2)c([N+](=O)[O-])c1 | 15µM* | 4% | ? | -23% | ?
CCCCOC(=O)c1c(C)oc2ccc(NS(=O)(=O)c3ccc4c5c(cccc35)C(=O)N4)cc12 | 15µM* | 9% | ? | ? | ?
Cc1cc(Cl)ccc1C(O)c1ncc(-c2ccc(C(F)(F)F)cc2)[nH]1 (stereo unspecified) | i | . | . | . | i
Cc1oc2c(O)c(O)ccc2c(=O)c1-c1ccccc1 | ? | ? | -3% | -9% | i
CC1CCCN(S(=O)(=O)c2ccc(NC(=O)c3nc(SC(C)C)ncc3Cl)cc2)C1 (stereo unspecified) | i | . | . | . | i
Nc1nccc(-c2ccc(-n3cnc4ccccc43)cc2)n1 | i | -9% | 3% | 7.3µM* | i
Cc1ccn2c(=O)c(NC(=O)c3cccs3)c(C)nc2c1 | i | 23µM* | -1% | 16% | i
CCCC(=O)Nc1ccc(-c2csc(N/N=C\c3ccncc3)n2)cc1 | ? | 4% | ? | ? | ?
CS(=O)(=O)N1CCC(C(=O)Nc2ccc(Oc3ccccc3)cc2)CC1 | ? | 16µM* | 9.2µM* | -1% | i
Cc1ccc(NC(=O)C2CCN(S(=O)(=O)c3cccc4nonc34)CC2)nc1 | i | -8% | -5% | 21µM* | i
CC(=O)c1cccc(NC(=O)c2sc3nc4n(c(=O)c3c2C)CCCC4)c1 | i | 9.2µM* | 4% | 0% | i
COCCOC(=O)C1=C(C)NC(C)=C(C(=O)OC/C=C/c2ccccc2)C1c1cccc([N+](=O)[O-])c1 (stereo unspecified) | . | 30µM* | -2% | . | .
CCOC(=O)c1c(NC(=O)c2ccc(F)cc2)sc2c1CCC(CC)C2 (stereo unspecified) | i | . | . | . | ?
Cc1cccc(Nc2nc(N)c([N+](=O)[O-])c(N3CCCC(C)C3)n2)c1 (stereo unspecified) | ? | ? | ? | 26µM* | ?
CCc1ccc(-c2nc3ccc(Br)cc3c(C(=O)O)c2C)s1 | i | 0% | 10% | 27% | ?
CCc1ccc(CN(Cc2ccco2)c2cnc(S(C)(=O)=O)nc2C(=O)Nc2ccccc2Cl)cc1 | i | . | . | . | i
NC(=O)c1ccc(-c2ccc(Br)cc2)o1 | 8.2µM* | 0% | 14% | ? | 8.2µM*
O=C(C1=C[C@@H](C2CCCCC2)C[C@@H](OCc2ccc(CO)cc2)O1)N1CCOCC1 | i | 0.18µM* | 6% | -9% | i
C=CCNC(=O)C(=O)Nc1ccc2c(c1)N(S(=O)(=O)c1cccs1)CCC2 | 23µM* | ? | ? | ? | ?
CNc1nc(C)c(C(=O)OCC(=O)OC)s1 | i | -5% | 0% | ? | i
Cc1[nH]c(-c2ccc(F)cc2)cc1C(=O)N1CCN(c2ccccc2)CC1 | i | -3% | ? | ? | i
CCOCCCN(Cc1ccco1)S(=O)(=O)c1cc2c(cc1Cl)NC(=O)CO2 | i | . | . | . | i
CCC(C)NC(=O)COC(=O)c1cc([N+](=O)[O-])ccc1Sc1nc(C)cs1 (stereo unspecified) | i | 5%[9.22 µM] | ? | ? | i
O=C(CN1CCN(c2ccccc2O)CC1)Nc1ccc2c(c1)OCCCO2 | i | -7% | 2% | -13% | i
N#C/C(=C\c1cccnc1)c1nc2c(s1)CCCC2 | ? | 5% | 15% | ? | i
SMILES | KB-V1 MDR tox | SW480 rereplic | MCF10A rerep | ELG1 DNA repair | KB-3-1 cytotox
CCn1c(=O)cc(SCC(=O)Nc2ccc3c(c2)OCO3)c2ccccc21 | 16µM* | -10% | -4% | ? | i
CCO[C@H]1C[C@@H](c2ccc(CC)cc2)N(S(=O)(=O)c2ccc(C)cc2)C2CC(c3ccc(CC)cc3)N(S(=O)(=O)c3ccc(C)cc3)CC21 (stereo partly specified) | i | . | . | . | i
Cc1cccc(CCn2c(=O)c3ccccc3n(Cc3ccccc3C)c2=O)c1 | i | . | . | . | i
Cc1cc2cc(C#N)c(N3CCN(S(C)(=O)=O)CC3)nc2cc1C | 18µM* | -2% | -53% | -20% | i
NC(=O)c1ccccc1NC(=O)c1cc(S(=O)(=O)N2CCCCC2)ccc1N1CCOCC1 | . | -4% | -4% | -23% | .
CCOCC(=O)Nc1c(C(=O)Nc2ccccc2OC)oc2ccccc12 | 1.8µM* | -5% | -1% | 24% | i
CCOC(=O)c1c(C)nc2sc(C(N)=O)c(N)c2c1-c1ccc(OC)cc1 | ? | 2% | 9% | 13µM* | i
Cc1cccc(N2CCN(C(=O)CCNC(=O)Cn3ccc4ccccc4c3=O)CC2)c1C | 21µM* | 2% | 1% | ? | i
CN(C)c1ccc(C(C[N+](=O)[O-])c2c(N)n(C)c(=O)n(C)c2=O)c(F)c1C#N (stereo unspecified) | i | ? | 3.7µM* | -8% | ?
COc1ccc(-c2nnc(SCc3ccc(C(=O)O)cc3)n2C)cc1OC | i | 6% | 5% | -21% | i
CN(Cc1ccccc1)C(=O)c1cc(-c2ccc(Br)cc2)on1 | 15µM* | 2% | -3% | ? | ?
CN(C)C(CNC(=O)c1ccc2nccnc2c1)c1ccco1 (stereo unspecified) | i | -3% | -2% | ? | i
O=C(Nc1ccc(Cl)c([N+](=O)[O-])c1)c1ccc2c(c1)OCCO2 | 13µM* | 12% | 10% | ? | i
COc1cc(/C=N/Nc2ncnc3sc4c(c23)CCC4)ccc1O | i | 23µM* | ? | ? | ?
Cc1ccc(C(=O)N2CCCCC2C(=O)O)cc1S(=O)(=O)N1CCCCC1 (stereo unspecified) | i | -5% | -1% | 5% | ?
COc1ccc(Cl)cc1NC(=S)NCCN1CCOCC1 | i | ? | 0.46µM* | -9% | i
COc1cccc(OC)c1C(=O)Nc1nnc(C)s1 | i | . | . | . | i
CCN(CC)c1c([N+](=O)[O-])c(=O)n(C)c2ccccc12 | ? | ? | 1% | 12% | i
COc1ccc(-n2c(SCC(=O)N3CCOCC3)nc3ccccc3c2=O)cc1 | . | -1% | -1% | ? | .
Cc1ccc(-c2nnc(Nc3ccc(O)cc3)c3ccccc23)cc1S(=O)(=O)N1CCN(C)CC1 | i | . | . | . | i
COc1ccc(-c2cc(C(F)(F)F)nc(SCC(=O)NCc3ccco3)n2)cc1OC | i | -4% | -1% | 23µM* | i
